Screens (PubChem)
Rab2 wt GTP – modulators of GTP binding to Rab2A wildtype, primary screen, biochemical, dog, bead-based flow cytometry, multiplex; GST-Rab2 wt beads, Bodipy-GTP binding; GTP binding activity, % at 10 µM; 190,000 tested, 0.19% active; AID 760, 2007;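 active = GTP binding activity at least 20 points away from 100%, either lowered or raised; inconclusive = signal likely due to the compound's own green fluorescence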
HRas wt GTP – modulators of GTP binding to HRas wildtype, primary screen, biochemical, bead-based flow cytometry, multiplex; GTP binding activity, % at 10 µM; AID 759, 2007; 190,000 tested, 0.14% active; GST-Ras wt beads, Bodipy-FL-GTP binding; actives lie on both sides;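 active = GTP binding activity at least 20% away from the 100% baseline, either lowered as inhibitor or raised as activator; inconclusive = flagged as likely green fluorescent, judged across all proteins in the well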
Target sequence (P01112 whole entry, looked up): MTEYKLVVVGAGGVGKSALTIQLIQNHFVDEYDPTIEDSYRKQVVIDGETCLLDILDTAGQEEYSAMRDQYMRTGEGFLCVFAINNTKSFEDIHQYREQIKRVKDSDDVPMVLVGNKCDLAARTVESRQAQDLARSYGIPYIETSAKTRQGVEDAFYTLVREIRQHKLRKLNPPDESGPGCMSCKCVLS
Rac1 mut GTP – GTP binding modulators of activated mutant Rac1, primary screen, biochemical, bead-based flow cytometry, multiplex, fluorescent GTP; Ras-related C3 botulinum toxin substrate 1 (Homo sapiens), P63000; GST-Rac1 activated beads; actives lie on both sides; 100% means binding = to untreated wells; percent activity (GTP binding), % at 10 µM; 190,000 tested, 0.11% active;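 active = GTP binding at least 20 percentage points away from the 100% baseline, in either direction, so actives lie on both sides; inconclusive = Compound likely fluorescent itself, or too few beads counted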
Cdc42 wt – modulators of GTP binding to wildtype Cdc42, primary screen, biochemical, multiplex bead flow cytometry, Bodipy-GTP; percent activity (GTP binding), % at 10 µM; GST-Cdc42 beads; actives lie on both sides; 190,000 tested, 0.2% active; Cell division control protein 42 homolog (Homo sapiens), P60953;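 active = percent activity GTP binding at least 20 points away from the 100% baseline, either down as inhibitor or up as activator; inconclusive = compound flagged as likely green fluorescent from well-wide comparison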;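 note: median bead fluorescence of bound Bodipy-FL-GTP at 100 nM; below 100% means less GTP binding so inhibitor and above means activator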
Target sequence (P60953 whole entry, looked up): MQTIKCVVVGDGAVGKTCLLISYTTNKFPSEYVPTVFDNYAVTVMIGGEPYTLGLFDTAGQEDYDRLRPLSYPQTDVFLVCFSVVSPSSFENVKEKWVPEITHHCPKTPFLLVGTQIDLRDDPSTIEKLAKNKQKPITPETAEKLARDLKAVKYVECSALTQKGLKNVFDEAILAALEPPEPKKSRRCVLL
Rab7 wt modul – modulators of GTP binding to Rab7, primary screen, biochemical, wildtype, multiplex bead flow cytometry; Rab7 GTPase wild type (dog), Bodipy-FL-GTP binding; GST-Rab7 beads, fluorescent GTP binding; actives lie on both sides; untreated = 100%, excess cold GTP = 0%; GTP binding activity (percent of control), % at 10 µM; 190,000 tested, 0.055% active; AID 758, 2007;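 active = fluorescent GTP binding to Rab7 beads changed by at least 20 points from the 100% baseline, either direction, mostly lower; inconclusive = compound itself probably fluorescent, or too few beads counted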;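 note: median green fluorescence of bound Bodipy-FL-GTP per Rab7 bead population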
Rac1 wt GTP bind – wildtype Rac1 GTP binding modulators, primary screen, biochemical, GST-Rac1 beads, flow cytometry, multiplex | 190,000 tested, 0.27% active | AID 757, 2007 | Ras-related C3 botulinum toxin substrate 1 (Homo sapiens), P63000 | GTP binding activity (% of control), % at 10 µM | fluorescent GTP binding; actives lie on both sides; 0 = cold GTP competed, 100 = untreated;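 active = GTP binding activity at least 20 points away from the 100% control level, either lower or higher; inconclusive = compound flagged as likely green fluorescent, judged across all proteins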
A number is an active result; . = inactive; ? = inconclusive; / = not tested or not shown; [ ] = dose if it differs, or a comment. Compounds with a hit are over-represented: about 0.4% of the library has one in this group of screens.

SMILES	Rab2 wt GTP	HRas wt GTP	Rac1 mut GTP	Cdc42 wt	Rab7 wt modul	Rac1 wt GTP bind
Cc1ccccc1OCCn1cc(/C(N)=N/O)c2ccccc21	.	.	.	.	.	.
COc1cc(/C=N/NC(=O)CCN2CCN(Cc3ccccc3)CC2)cc(OC)c1OC	.	.	.	.	.	.
CCCc1n(CC)c2ccccc2[n+]1CC(O)COC1CCCCC1 (centres undefined)	.	.	.	.	.	.
O=C(OC1CCCCC1)c1ccc(NC(=O)C2CCCCC2)cc1	.	.	.	79	.	.
Cc1ccc(NC(=S)Nc2ccc3nc(-c4ccccn4)c(-c4ccccn4)nc3c2)cc1C	.	.	.	.	.	125[activator]
CCSc1nc2nc(C)cc(C)n2n1	.	.	.	.	.	.
Cc1nn(-c2ccccc2)c2sc(-c3nnc(SCC(=O)O)o3)cc12	.	.	.	.	.	.
Cc1nn(C)cc1CN(C)C(=O)CCc1nnc(CCC2CCCCC2)o1	.	.	.	.	.	.
COc1cc2[nH]c(=S)nc(NC3CCCC3)c2cc1OC	60	60	70	58	74	51
COc1ccc(CCNC(=O)CCCCCNc2nc(=S)[nH]c3ccccc23)cc1OC	.	.	.	.	.	.
COc1cc(OC)c(OC)cc1/C=N/NC(=S)NCC1CCCO1 (centres undefined)	.	.	.	.	.	.
CC(C)OCCCNC(=O)CNC(=O)c1ccc(Cl)c(Cl)c1	.	.	.	.	.	.
CCn1c(SCC(=O)O)nnc1-c1cc2c(C)nn(-c3ccccc3)c2s1	.	.	.	.	.	79
Cc1c(C(=O)N2CCOCC2)oc2ccc(S(=O)(=O)N3CCCC3)cc12	.	.	.	.	.	.
COc1ccc(C2=Nn3c(nnc3-c3ccccc3)SC2)cc1OC	.	.	.	.	.	78
O=C(NC1CCCCCC1)c1cc(=O)[nH]c2ccc(S(=O)(=O)N3CCOCC3)cc12	.	.	.	.	.	.
O=C(N/N=C/c1ccc([N+](=O)[O-])o1)c1cn(-c2ccccc2)nc1-c1ccccc1	.	.	.	.	.	.
CCOc1cc(C2c3c(-c4ccccc4)n[nH]c3C(=O)N2c2ccc(C(=O)O)cc2)ccc1O (centres undefined)	79	.	74	79	.	59
N#CC(C#N)=C1C=CC=CN1/C(=C\c1ccccc1)C(=O)c1cccs1	.	.	.	.	.	.
CCOC(=O)c1nc(Nc2ccc(C(C)=O)cc2)c2ccccc2n1	.	.	.	.	.	78
O=C(NCc1cccs1)c1cccn2c(=O)c3sccc3nc12	63	66	77	63	.	55
CNc1ncc(C(=O)c2ccccc2)s1	.	.	.	.	.	.
Cc1c(C(=O)N2CCc3ccccc3C2)oc2ccc(S(=O)(=O)N3CCCCCC3)cc12	.	.	.	.	.	131[activator]
CCOc1ccc(Cn2c3ccc(OC)cc3c3nc4ccccc4nc32)cc1	130[activator]	.	.	.	?	124[activator]
CCOC(=O)CN(Cc1sccc1C)C(=O)Nc1ccc(OC)cc1OC	.	.	.	.	.	.
SMILES	Rab2 wt GTP	HRas wt GTP	Rac1 mut GTP	Cdc42 wt	Rab7 wt modul	Rac1 wt GTP bind
CCOc1cc(/C=N/NC(=O)c2cc(-c3cccnc3)nc3ccccc23)ccc1O	.	.	.	.	.	78
COc1ccc(-c2cc(-c3ccccc3)c(C#N)c(=S)[nH]2)cc1	.	.	.	79	.	.
CC1Cc2ccccc2N1C(=O)COC(=O)CCc1nc2ccccc2c(=O)[nH]1 (centres undefined)	.	.	.	.	.	.
O=C(CSc1ccc2nnc(-c3cccc(F)c3)n2n1)N1CCCc2ccccc21	.	.	.	.	.	79
CCOc1cc(/C=N/Nc2nncc(-c3ccccc3)n2)ccc1O	.	.	.	.	.	74
COCCNc1nc(=S)[nH]c2cc(OC)c(OC)cc12	69	71	.	68	79	71
Cc1noc(C)c1COc1ccc(C(=O)OCC(=O)NCc2ccccc2Cl)cc1	.	.	.	.	.	.
COc1cc(NC(=O)CSc2nnc3c(n2)[nH]c2ccc(S(=O)(=O)NC(C)C)cc23)cc(OC)c1OC	.	.	.	.	.	.
COc1ccc(C(=O)OCCNC(=O)c2ccncc2)cc1OC	.	.	.	.	.	.
COc1ccc(/C=C2\N=C(SC)N(c3ccccc3OC)C2=O)cc1	.	.	.	.	.	.
COc1ccc(-c2cc(-c3ccc(O)cc3)nc(N)c2C#N)cc1OC	79	.	.	.	.	69
Cc1cc(C)n2nc(SCCOc3ccccc3F)nc2n1	71	71	.	66	.	74
Fc1ccc(-c2[nH]ncc2CN(CC2CCC2)CC2CCCO2)c(F)c1 (centres undefined)	.	.	.	.	.	.
CN1c2ccsc2C(O)=C(C(=S)Nc2ccc(F)c(Cl)c2)S1(=O)=O	.	.	.	.	.	.
Cc1ccc(-n2c(SCc3cc(=O)n4ccsc4n3)nnc2-c2cccnc2)c(C)c1	.	.	120.0[activator]	146.0[activator]	.	163.0[activator]
O=C1c2ccccc2C(=O)N1CCCCN(C(=O)c1cc2ccccc2oc1=O)c1ccc(Cl)cc1	46.0	51.0	53.0	43.0	29.0	50.0
CCOC(=O)Cc1csc(NC(=O)CSc2nc(-c3ccccc3)c(C#N)c(=O)[nH]2)n1	.	.	79	.	.	.
CN1C(=O)N(C)c2ccc(C=O)c3cccc1c23	.	.	.	.	.	77
CCC(C(=O)NC1CCCC1)N(C(=O)Cn1nnc(-c2ccc(C)o2)n1)c1cnc2ccccc2c1 (centres undefined)	.	.	.	.	.	125[activator]
CCOC(=O)c1cnc2c(C#N)cnn2c1N	73	72	.	77	.	73
Cc1cc(NS(=O)(=O)c2ccc(NC(=O)c3cc4c(=O)n5ccccc5nc4s3)cc2)nc(C)n1	.	.	.	76	.	.
CSc1nc2ccc(NC(=O)C3CC(=O)N(Cc4ccco4)C3)cc2s1 (centres undefined)	.	.	.	75	.	.
O=C(NN1CCN(Cc2ccccc2)CC1)c1ccc(Cl)cc1	.	.	.	.	.	.
O=C(O)Cc1coc2cc3c(cc12)CCC3	.	.	.	.	79	.
